# Measured values: the supplement of paper PMC6089552
# Screen size: about 3,200 compounds; about 300 (9.4%) showed activity. Only a selection was taken, and actives are over-represented in it overall. A number with no mark means an inactive call.
# Test system: A673/TR/shEF
# Test: cell viability (LOESS-normalised, relative to median of negative controls) (log2 ratio); higher = more viable cells (less compound effect), active = hit call of the paper (over 3 MAD below the median)
# Conditions: treatment time: 72 h
# Summary of the method: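 Doxycycline, present or absent from 24 h before compounds, was used to induce EWS-FLI1 shRNA knockdown in A673/TR/shEF Ewing sarcoma cells at 1,500 per well in 384-well plates. Cells then received library compounds at two or more concentrations, or DMSO controls, for three days. Viability was measured by CellTiter-Glo luminescence on an Envision reader, and per-plate LOESS correction, division by the negative-control median and log2 transformation followed.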
# [1] = 0.25 µM, library screen: screen1, EWS-FLI1 expression: high (no doxycycline)
# [2] = 0.25 µM, library screen: screen1, EWS-FLI1 expression: low (doxycycline-induced shRNA knockdown)
# [3] = 2.5 µM, library screen: screen1, EWS-FLI1 expression: high (no doxycycline)
# [4] = 2.5 µM, library screen: screen1, EWS-FLI1 expression: low (doxycycline-induced shRNA knockdown)
# [5] = 0.25 µM, library screen: screen2, EWS-FLI1 expression: high (no doxycycline)
# [6] = 0.25 µM, library screen: screen2, EWS-FLI1 expression: low (doxycycline-induced shRNA knockdown)
# [7] = 2.5 µM, library screen: screen2, EWS-FLI1 expression: high (no doxycycline)
# [8] = 2.5 µM, library screen: screen2, EWS-FLI1 expression: low (doxycycline-induced shRNA knockdown)
Compound,cell viability (log2) [1],cell viability (log2) [2],cell viability (log2) [3],cell viability (log2) [4],cell viability (log2) [5],cell viability (log2) [6],cell viability (log2) [7],cell viability (log2) [8]
COc1cc(OC)c2c(c1)OC(c1ccc(OC)c(OC)c1)C(O)C2 (configuration not stated),0.123,0.00653,0.0915,0.0594,–,–,–,–
C=CCC1(C(C)CCC)C(=O)NC(=S)NC1=O (configuration not stated),0.103,0.0758,0.146,0.0138,–,–,–,–
CC(C)[C@H]1CN[C@H](C(=O)O)[C@H]1CC(=O)O,–,–,–,–,0.0705,0.0959,0.0874,0.0543
Nc1ncnc2c1ncn2C1OC2COP(O)(=S)OC2C1O (configuration not stated),–,–,–,–,0.0926,0.132,0.0861,0.0676
CC(=O)Oc1ccc(C=Cc2cc(OC(C)=O)cc(OC(C)=O)c2)cc1,0.101,0.0764,0.00309,0.228,–,–,–,–
CC(Cc1ccc(OCC(=O)O)cc1)NCC(O)c1cccc(Cl)c1 (configuration not stated),–,–,–,–,0.122,0.143,0.229,0.136
CO[C@H]1C[C@H](O[C@H]2CCC3(C=O)C4CCC5(C)C(C6=CC(=O)OC6)CCC5(O)C4CC[C@]3(O)C2)O[C@H](C)[C@H]1O (some centres not stated),-0.95 (active),-1.15 (active),-3.9 (active),-3.2 (active),–,–,–,–
C/C=C/c1ccc2c(c1)OCO2,0.0443,-0.0135,0.1,0.0835,–,–,–,–
CC[C@@H](C)C(=O)O[C@H]1[C@H](O)[C@H]2[C@@H](CN3C[C@@H](C)CC[C@H]3[C@@]2(C)O)[C@@H]2C[C@]34O[C@]5(O)[C@@H](OC(=O)[C@@](C)(O)CC)CC[C@@]3(C)[C@@H]5[C@@H](OC(C)=O)[C@@H](OC(C)=O)[C@H]4[C@@]21O,-0.0817,-0.0114,0.16,-0.013,–,–,–,–
COC1C[C@H](O[C@H]2CC[C@]3(C)C4CC[C@]5(C)[C@@H](C6=CC(=O)OC6)CC[C@]5(O)C4CC[C@]3(O)C2)OC(C)[C@H]1O (some centres not stated),-0.209 (active),-0.262 (active),-3.79 (active),-2.17 (active),–,–,–,–
O.O=C1OC2(c3cc(Br)c([O-])cc3Oc3c2cc(Br)c([O-])[c]3[Hg])c2ccccc21.[Na+].[Na+] (configuration not stated),0.113,0.0666,0.139,0.132,–,–,–,–
CN[C@@H]1C[C@@H](c2ccc(Cl)c(Cl)c2)c2ccccc21,–,–,–,–,0.0875,0.13,0.173,0.199
CC1O[C@H](O[C@H]2C[C@@H](O)[C@]3(CO)C4C(O)C[C@]5(C)C(C6COC(=O)C6)CC[C@]5(O)C4CC[C@]3(O)C2)C(O)C(O)[C@H]1O (some centres not stated),–,–,–,–,0.151,0.0734,0.15,0.134
CC1C2Cc3ccc(O)cc3C1(C)CCN2CC1CC1 (configuration not stated),–,–,–,–,0.105,0.104,0.153,0.0285
CN1C2CCC1CC(OC(=O)C(CO)c1ccccc1)C2 (configuration not stated),–,–,–,–,0.252,0.166,0.123,0.223
COC[C@]12CN(C=O)[C@H]3C4[C@H](OC)[C@H]1C3([C@@H](OC)C[C@H]2O)[C@@H]1C[C@@]2(O)[C@H](OC(=O)c3ccccc3)[C@@H]1[C@]4(OC(C)=O)[C@@H](O)[C@@H]2OC,0.0391,0.0831,0.0466,0.114,–,–,–,–
C[N+]1(C)CCc2cc3c(cc2[C@H]1[C@@H]1OC(=O)c2c1ccc1c2OCO1)OCO3,–,–,–,–,0.123,0.0886,0.123,0.104
C/C=C(/C)C(=O)O[C@H]1CC[C@@]2(C)[C@@H]3CC[C@H]4[C@]5(O)C[C@H](O)[C@@]6(O)[C@@H](CN7C[C@@H](C)CC[C@H]7[C@@]6(C)O)[C@]5(O)C[C@@]42O[C@]13O,0.0954,0.0385,0.186,-0.0784,–,–,–,–
C=CCN1C[C@@H](C)N([C@H](c2ccc(C(=O)N(CC)CC)cc2)c2cccc(OC)c2)C[C@@H]1C,–,–,–,–,0.0848,0.0464,0.222,0.00445
C[C@@H]1O[C@@H](O[C@H]2CC[C@]3(C=O)[C@H]4CC[C@]5(C)[C@@H](C6=CC(=O)OC6)CC[C@]5(O)[C@@H]4CC[C@]3(O)C2)[C@H](O)[C@H](O)[C@H]1O,0.0221,0.0427,-3.36 (active),-3.89 (active),–,–,–,–
C[C@@H]1O[C@@H](O[C@H]2C[C@@H](O)[C@]3(CO)[C@H]4[C@H](O)C[C@]5(C)[C@@H](C6=CC(=O)OC6)CC[C@]5(O)[C@@H]4CC[C@]3(O)C2)[C@H](O)[C@H](O)[C@H]1O,-2.32 (active),-1.95 (active),-3.06 (active),-3.54 (active),-0.747 (active),-0.523 (active),-4.02 (active),-3.81 (active)
C#CCOC(=O)C1=CCCN(C)C1,–,–,–,–,0.0844,0.129,0.0951,0.11
